The panel holds about 83,000 compounds, 20% with a hit somewhere; the sample as a whole holds those more often.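 Cell lines were cultured in 96-well plates, exposed to a single compound concentration, and assessed for percent growth 48 hours later.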 Unmarked numbers belong to inactive results. Activity calls are given as the source filed them. The calls were made as follows: active = growth percent below 10; inactive = the rest.
Tests used:
Experiment in all cases: NCI-60 one-dose screen, 48 h (100 = growth as untreated, 0 = no growth, -100 = all killed)
NCI-H23 lung = settings: 10 µM
NCI-H226 lung = settings: 10 µM
NCI-H322M lung = settings: 10 µM
HOP-62 NSCLC = settings: 10 µM
NCI-H460 lung = settings: 10 µM
HOP-92 NSCLC = settings: 10 µM
NCI-H522 lung = settings: 10 µM
A549/ATCC NSCLC = settings: 10 µM
786-0 renal = settings: 10 µM
DU-145 prostate = settings: 10 µM
K-562 leukemia = settings: 10 µM
MALME-3M melanoma = settings: 10 µM
MDA-MB-231 breast = settings: 10 µM
RXF 393 renal = settings: 10 µM
SF-268 CNS = settings: 10 µM
SF-295 CNS = settings: 10 µM
SF-539 CNS = settings: 10 µM
UACC-257 melanoma = settings: 10 µM
M14 melanoma = settings: 10 µM unless noted

SMILES	growth (NCI-H23 lung)	growth (NCI-H226 lung)	growth (NCI-H322M lung) [%]	growth (HOP-62 NSCLC)	growth (NCI-H460 lung)	growth (HOP-92 NSCLC)	growth (NCI-H522 lung)	growth (A549/ATCC NSCLC)	growth (786-0 renal)	growth (DU-145 prostate)	growth (K-562 leukemia)	growth (MALME-3M melanoma)	growth (MDA-MB-231 breast) [%]	growth (RXF 393 renal)	growth (SF-268 CNS)	growth (SF-295 CNS) [%]	growth (SF-539 CNS)	growth (UACC-257 melanoma)	growth (M14 melanoma)
O=C1c2cccc3cc([N+](=O)[O-])cc(c23)C(=O)N1CCN1CCCC1	-21.7% (active)	-62.2% (active)	23.7	-23.3% (active)	-28.8% (active)	0.989% (active)	-54.1% (active)	-28.6% (active)	-18.8% (active)	-30.9% (active)	-10.2% (active)	-26.4% (active)	20.6	-43% (active)	0.438% (active)	11	-20.7% (active)	3.14% (active)	0.262% (active)
CCC(C)(c1ccc(O)c(C)c1)c1ccc(O)c(C)c1	91.9%	101%	318	84.5%	97.3%	82.4%	75.9%	83.4%	63.5%	110%	106%	219%	85	87.4%	89.7%	87.8	93.7%	107%	91.6%
COc1ccc(N)c2c1C(=O)c1ccccc1C2=O	99.6%	93.5%	91.1	111%	98.1%	84.1%	88.6%	96.7%	112%	112%	98.9%	88.2%	95.5	95.6%	104%	103	101%	106%	117%
CN(C)c1ccc(/C=C/c2ccnc3ccccc23)cc1N	48.8%	53%	85.1	77.2%	77.9%	-3.62% (active)	56.6%	72.6%	85.6%	83.5%	31.1%	68%	46.1	80.9%	87.4%	74.8	76.9%	58.7%	73.9%
CN(CC(=O)O)c1ccc(/C=C/c2ccnc3ccccc23)cc1	99%	60.8%	98.7	83.5%	94.5%	46.2%	78.1%	74.3%	95.8%	97.7%	50.5%	99.2%	66.8	111%	90.1%	92.2	90.3%	86.9%	90.3%
O=C(O)c1ccccc1.[Ag]	99.3%	104%	109	108%	100%	107%	-25.1% (active)	54%	108%	105%	90.3%	119%	89	106%	97.1%	99.7	106%	93.6%	96.4%
O=C(NC(=S)Nc1ccccn1)c1ccccc1	75.7%	91.1%	85.5	106%	94%	79.5%	82.1%	101%	90.1%	96.2%	143%	82.6%	91.6	103%	104%	104	88.6%	110%	91.9%

Reference: PubChem BioAssay (NCI)
